Assay results from PubChem BioAssay AID813 (Sanford-Burnham Center for Chemical Genomics, 2007).
The whole screen tested about 64,000 compounds, of which fewer than 10 were called active.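 How the source made its calls: active means activation factor of at least 2 at 20 µM, relative to controls; inactive means the rest.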 The list is a sample of the results.

Target: Alkaline phosphatase, tissue-nonspecific isozyme (Homo sapiens) (UniProt P05186)
Assay: human TNAP enzyme activators, primary screen, biochemical, luminescent, intermediate phosphate acceptor level (AID 813)
Details: purified TNAP, CDP-star luminescence, 100 mM DEA, 30 min; at 20 µM; hits give high values; scale: 0 levamisole-inhibited, 1 vehicle-only enzyme

Sequence of Alkaline phosphatase, tissue-nonspecific isozyme (Homo sapiens) (P05186 whole entry, looked up): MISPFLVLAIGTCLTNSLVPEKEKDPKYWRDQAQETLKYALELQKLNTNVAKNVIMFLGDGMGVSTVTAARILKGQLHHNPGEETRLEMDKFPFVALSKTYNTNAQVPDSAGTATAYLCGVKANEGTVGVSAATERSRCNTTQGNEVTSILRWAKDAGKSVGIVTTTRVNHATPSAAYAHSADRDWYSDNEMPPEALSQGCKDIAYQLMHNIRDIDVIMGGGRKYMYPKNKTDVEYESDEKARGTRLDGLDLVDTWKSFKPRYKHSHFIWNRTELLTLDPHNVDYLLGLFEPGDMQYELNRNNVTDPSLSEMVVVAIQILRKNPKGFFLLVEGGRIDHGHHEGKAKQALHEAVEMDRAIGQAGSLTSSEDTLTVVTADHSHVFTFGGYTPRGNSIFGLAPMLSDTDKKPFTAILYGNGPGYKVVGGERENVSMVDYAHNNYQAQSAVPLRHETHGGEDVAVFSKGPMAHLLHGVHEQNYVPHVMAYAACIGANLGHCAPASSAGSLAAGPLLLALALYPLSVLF

Activation factor, inactive:
CSc1nc(O)c(Cc2ccccc2)c(=O)[nH]1 1
CCC(C)(C)n1nnnc1C(c1ccccc1OC)N1CCSCC1 (stereo not drawn) 0.9
COc1cc(OC)c(C(=O)NC2CC(C)(C)NC(C)(C)C2)cc1OC 1
Cc1ccc(S(=O)(=O)NCc2csc(C)n2)c(C)c1 0.9
CCOC(=O)Cn1c(N)c(C(=O)OC)sc1=S 0.9
CCn1cc(C(=O)NC2CCCCCC2)c(=O)c2cc(S(=O)(=O)N3CCCCC3)ccc21 0.9
CCOc1ccc(OCC)c(NC(=O)CSc2nnc(Cn3cnc4ccccc43)n2C)c1 0.9
O=C(CCN1C(=O)COc2ccccc21)NCCCN1CCN(c2ccc(F)cc2)CC1 0.9
CC(=O)NCC(=O)N(C)C(C(=O)Nc1ccc2c(c1)OCCO2)c1ccccc1 (stereo not drawn) 1
Cc1ccc(-c2noc(CSc3nnc(-c4ccccc4)n3C)n2)cc1 1
CCOc1ccc(CCNC(=O)C(CC)n2nc(C)n3c(cc4sccc43)c2=O)cc1OCC (stereo not drawn) 1
Cc1ccc(C)c(N2CCN(C(=O)CCCCn3c(=O)[nH]c4ccccc4c3=O)CC2)c1 0.8
CCN1CCCC1CNC(=O)Cn1cnc2ccc(S(=O)(=O)N3CCC(C)CC3)cc2c1=O (stereo not drawn) 0.9
Cc1cc(Cl)c(S(=O)(=O)Nc2ccc3c(c2)OCCO3)cc1OCC(N)=O 0.9
Cc1ccc(C(=O)Nc2ccccc2C(=O)NC2CCCCC2)cc1S(=O)(=O)N1CCOCC1 0.9
CC1CN(C(=O)CN2C(=O)NC(C)(c3ccccc3)C2=O)CC(C)O1 (stereo not drawn) 0.9
CCn1cc(C(=O)N2CCN(C3CCCCC3)CC2)c2cc(OC)c(OC)cc2c1=O 0.9
Cc1ccc(C(=O)O)cc1S(=O)(=O)NCC1CCCO1 (stereo not drawn) 0.9
O=C(CSC1=Nc2ccccc2C2=NC(c3ccccc3)C(=O)N12)NCC1CCCO1 (stereo not drawn) 0.9
O=C(CSc1nnc(-c2cccs2)n1Cc1ccco1)c1ccc2c(c1)OCO2 0.9
O=C(C1CCCO1)N(Cc1ccccc1)c1ccccc1 (stereo not drawn) 0.9
CCOc1cc(C)c(Cl)cc1S(=O)(=O)n1nnc2ccccc21 0.9
CC(Nc1nc(N2CCCC2)nc2ccccc12)c1ccccc1 (stereo not drawn) 1
Nc1nonc1C(=O)NCCc1ccccc1 0.9
Cc1cc(C)nc(NC2=NCC(=O)N2c2ccc(Cl)cc2)n1 0.9
CCOC(=O)c1cc2occc2n1CC(=O)NC1CCC(C)CC1 (stereo not drawn) 0.9
O=C(COc1ccccc1Cl)Nn1cnnc1 0.9
COc1ccc(C)cc1-n1nnnc1SCC(=O)c1cc(C)n(Cc2ccco2)c1C 0.8
COCCN1C(=O)c2oc3c(C)cc(C)cc3c(=O)c2C1c1cccc(O)c1 (stereo not drawn) 0.8
CC(CN1CCCCC1)OC(=O)c1ccccc1Cl (stereo not drawn) 1
O=C1CN(C(=O)COC(=O)C2CC(=O)N(Cc3ccco3)C2)c2ccccc2N1 (stereo not drawn) 0.9
Cc1cccc(NC(=O)c2ccc3ccccc3n2)n1 0.9
CC(=O)Nc1ccc(S(=O)(=O)N2CCSCC2)cc1 1
Cc1cccc(C2c3c(n(C)c(=O)n(C)c3=O)N=C3c4ccccc4C(=O)C32)c1 (stereo not drawn) 0.8
COC(=O)COc1ccc2oc(=O)cc(C)c2c1 1
CCN(CC)S(=O)(=O)c1cccc(C(=O)NCC(=O)OCC(=O)NCc2ccccc2)c1 0.9
CSc1cccc(NC(=O)C2CCCN2S(=O)(=O)c2ccc3c(c2)CCC(=O)N3)c1 (stereo not drawn) 0.9
COCCCn1c(CCC(=O)O)ccc1-c1ccc(F)cc1 0.9
COC(=O)c1ccccc1NC(=O)C1CCN(S(=O)(=O)c2cc(OC)ccc2OC)CC1 0.9
O=C(CCCN1C(=O)CCC1=O)Nc1ccc(Cl)c(C(F)(F)F)c1 0.9
Cc1ccc(C)n1-c1ccncc1 0.9
NC(=O)C1CCN(C2OC(=O)c3ccccc32)CC1 (stereo not drawn) 0.9
Cc1nn(C)c(C)c1S(=O)(=O)N1CCc2ccccc21 1
O=C(CNC(=O)c1ccco1)OCC(=O)c1ccccc1 0.9
NC(=O)c1ccsc1NC(=O)c1ccco1 0.8
CCOC(=O)c1cccc(NC(=O)C2CCCN(S(=O)(=O)c3cnc[nH]3)C2)c1 (stereo not drawn) 0.9
O=C1c2ccccc2C(O)N1Cc1ccccc1 (stereo not drawn) 1
CSCC[C@H](NC(=O)NCc1cccs1)C(=O)O 0.9
O=c1cccc(-c2ccc(Br)cc2)o1 0.9
CC(C)(C)n1nnc(CCc2nnn(C(C)(C)C)n2)n1 0.9
CCOC(=O)c1cccc(NC(=O)CCn2nnc3ccccc32)c1 0.9
CCSc1ncnc2c(C#N)c3n(c12)CCCCC3 0.9
CC(C)(C)c1csc(NC2=NS(=O)(=O)c3ccccc32)n1 0.9
COc1ccccc1C(=O)Oc1ccc(N2C(=O)CCC2=O)cc1 0.9
Cc1ccc(N2C(=O)c3oc4ccccc4c(=O)c3C2c2cccnc2)nc1 (stereo not drawn) 0.9
Cn1c(=NC(=O)c2ccco2)sc2cccc(F)c21 0.9
CCOC(=O)C1=C(CNC2CCCCC2)NC(=O)NC1c1cc(C)ccc1C (stereo not drawn) 0.9
CCC(=O)N1c2ccc(S(=O)(=O)CCC(=O)N3CCN(c4ccccc4)CC3)cc2CC1C (stereo not drawn) 0.9
NC(=O)CSc1c[nH]c2ccccc12 0.9
N=c1c2c3c(sc2ncn1CCCN1CCOCC1)CCCCC3 0.9
O=C(CCN1C(=O)c2ccccc2C1=O)Nc1ccncc1 1
COc1cccc(N2CC(C(=O)Nc3c(C)cccc3C)CC2=O)c1 (stereo not drawn) 1
COc1ccc(C2C(C#N)=C(N)Oc3cc(N)ccc32)cc1OC (stereo not drawn) 1
O=C(CC1(O)C(=O)N(CN2CCOCC2)c2ccccc21)c1ccccc1 (stereo not drawn) 0.9
C=CCn1c(SCC(=O)NC23CC4CC(CC(C4)C2)C3)nc(O)cc1=O 0.9
CC12CN(Cc3ccccc3)CC(C)(CN(Cc3ccccc3)C1)C2=NO 1.2
CC1(C)Cc2c(C#N)c(SCc3nc4ccccc4[nH]3)nc(N3CCOCC3)c2CO1 1
Cc1ccc(S(=O)(=O)NCC(=O)N(CC(=O)NC2CCCCC2)Cc2ccco2)cc1 0.9
O=C(OCCO)c1cc(Cl)c(C(=O)OCCO)cc1Cl 0.9
COc1ccc(S(=O)(=O)N2CCCC(C(=O)Nc3ccc(NC(=O)c4ccccn4)cc3)C2)cc1 (stereo not drawn) 0.8
COc1ccc(C2C3=C(OC(C)=O)c4ccccc4C3=Nc3c2c(=O)n(C)c(=O)n3C)cc1 (stereo not drawn) 0.8
Cc1cc(Nc2cccc(C)c2C)n2ncnc2n1 1
Cc1ccc(S(=O)(=O)NC(C)C(=O)Nc2ccccc2C(=O)N2CCCC2)cc1 (stereo not drawn) 0.9
CCOC(=O)N1CCN(C(=O)Cc2ccc(-n3c(=S)[nH]c4ccccc4c3=O)cc2)CC1 1
O=C(Nc1ccon1)c1sc2ccccc2c1Cl 1
CC(=NCc1ccco1)C1=C(O)c2ccccc2C1=O 0.9
CCN(CC)CCN1C(=O)C(=O)/C(=C(/O)c2ccc(OC)c(OC)c2)C1c1ccccn1 (stereo not drawn) 1
C=CCn1c(C2CC(=O)N(c3ccc(C)cc3)C2)nc2ccccc21 (stereo not drawn) 0.9
COc1ccccc1-n1c(CNC(=O)c2ccccc2)nnc1SCC(=O)Nc1nnc(C)s1 1
CN1CCC2(CC1)NC(=O)NC2=O 1
O=C(CN(Cc1ccccc1)C(=O)c1ccc2c(c1)OCCO2)NCc1ccc2c(c1)OCO2 0.9
Cc1cccc(N2CC(C)Cn3c2nc2c3c(=O)n(CC(=O)OCc3ccccc3)c(=O)n2C)c1 (stereo not drawn) 0.9
CC(C)c1ccc(NC(=O)NC2CCCCC2)cc1 0.9
O=C(c1ccccc1)c1ccc(OC(=O)N2CCCC2)cc1 0.9
COc1ccc(N2C(=O)C3CCCN3C2c2cc(OC)c(OC)cc2OC)cc1 (stereo not drawn) 0.9
O=C(OCC(=O)N1CCN(C(=O)c2ccco2)CC1)c1ccccc1Cc1ccccc1 1
CC(=O)N(CC1CCCO1)C1(C(=O)NC2CCCC2)CCCCC1 (stereo not drawn) 1
CCn1nnc(NC(=O)c2cc(Cl)c(OC)c(Cl)c2)n1 0.9
Cc1cc(N2CCCC2=O)cc(C)c1S(N)(=O)=O 0.9
Cc1c2cn[nH]c(=O)c2c(C)n1Cc1ccc(F)cc1 0.9
CCCS(=O)(=O)C(=C1Nc2ccccc2N1)S(=O)(=O)CCC 0.9
CCOc1cccc(-n2nnnc2-c2ccc(OC)cc2)c1 0.8
COc1cc(C2C(C(=O)c3sc(C)nc3C)=C(O)C(=O)N2CCN(C)C)cc(OC)c1OC (stereo not drawn) 0.9
CC/C(=N\O)C(C)(C)/[N+]([O-])=C/c1ccc(Br)cc1 0.9
CCCOc1ccc(CN(CCO)CCO)cc1C(=O)OC 0.9
CCc1c(C)c2c(C)[nH]nc2oc1=O 0.8
COc1cccc(N2C(=O)CC(N3CCN(S(=O)(=O)c4ccccc4)CC3)C2=O)c1 (stereo not drawn) 1
O=C1CC(Cc2ccccc2)C(=O)N1c1ccc(Cl)cn1 (stereo not drawn) 1
CSc1ccc(S(=O)(=O)NCc2ccc(Cl)cc2)cc1 0.8
O=C(CN1CCN(C(=O)c2cccc(F)c2)CC1)Nc1ccccc1F 1.1
CCCN1Cc2cccc(C(=O)NCc3ccccc3)c2C1=O 0.9
Cc1cccc(OCc2nnc(SCC(=O)N3CCN(C(=O)c4ccco4)CC3)n2C)c1C 0.9
Cc1cc(N2C(=O)C(=O)/C(=C(/O)c3ccc(Cl)cc3)C2c2cccc(Br)c2)no1 (stereo not drawn) 0.8
